This is an account of results in PubChem BioAssay (Tox21).

Values joined by “and” are separate entries in the source; they are usually repeats but may differ in a detail not shown here. Equal entries are not always repeated. Inconclusive results are not listed. Active and inactive are the calls of the source. Unless noted, calls follow the shape of the dose curve; as a rule, active = well fitted curve in the direction sought with a large enough effect in the repeat runs; inconclusive = weak or mixed curves; inactive = no such curve, though single readings can be large; an effect the other way counts as inactive or inconclusive.

Assay [1] is described as follows: Human pregnane X receptor (PXR) small molecule agonists, qHTS cell viability counter screen (AID 1346977). Also: nearly all actives have a fitted effect of over 50% in size. In a few lines:
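Measures live-cell protease fluorescence (CellTiter-Fluor) in PXR-Luc HepG2 cells treated 24hr with compounds at 37C. Cells had 5hr to attach before pin transfer of DMSO solutions.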
In general terms: qHTS replaces the single test concentration by a dilution series.

The nature of assay [2]: Caspase-3/7 induction in CHO-K1 cells by small molecules, qHTS cell viability counter screen (AID 1346979). Also: nearly all actives have a fitted effect of over 35% in size. In a few lines:
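In the same wells as the caspase read, viability of compound-treated wild-type CHO-K1 cells was assessed using CellTiter-Fluor, added after 16hr at 37C and measured by fluorescence following 1hr further incubation.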

Assay [3] can be described thus: Caspase-3/7 induction in CHO-K1 cells by small molecules, qHTS assay (AID 1346980). Also: nearly all actives have a fitted effect of over 15% in size. A digest of the protocol: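 Wild-type CHO-K1 cells exposed to compounds for 17hr at 37 C, 5% CO2. Caspase-3/7 activity then measured by Caspase-Glo 3/7 luminescence after 30min at room temperature.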
A short description of assay [4]: Caspase-3/7 induction in HepG2 cells by small molecules, qHTS cell viability counter screen (AID 1346981). Also: series mostly up to about 92 µM; nearly all actives have a fitted effect of over 30% in size. A digest of the protocol:
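Wild-type HepG2 cells, 2,000/well, settled 5 hr at 37 C, 5% CO2 before compound addition. Viability read by CellTiter-Fluor fluorescence, reagent added after 16 hr compound exposure, then 1 hr at 37C, in the same wells as the caspase read.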

The target in assay [5] is Nuclear receptor subfamily 1 group I member 2 (Homo sapiens) (UniProt O75469). Description: Human pregnane X receptor (PXR) small molecule agonists, qHTS assay (AID 1346982). Also: nearly all actives have a fitted effect of over 35% in size. Also: potency is read from the fitted curve at half-maximal effect. A digest of the protocol: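 PXR-Luc HepG2 reporter cells (CYP3A4-driven luciferase) in 5% charcoal-stripped FBS medium, plated 5 h before compound addition, then treated 24 h at 37C. Luciferase read by ONE-Glo luminescence after 30 min at room temperature.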

In assay [6] the target is Acetylcholinesterase (Homo sapiens) (UniProt P22303). The assay can be described thus: Acetylcholinesterase (AChE) small molecule antagonists: colormetric cell-based qHTS assay (AID 1347395; calls by dose curve; also: nearly all actives have a fitted effect of over 30% in size; also: potency is read from the fitted curve at half-maximal effect). In a few lines:
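Endogenous AChE of human neuroblastoma SH-SY5Y cells was measured with an Ellman-type DTNB/acetylthiocholine mix. Compound pretreatment lasted 30 min at 37 C; substrate reaction ran 90 min at 37 C.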

For assay [7] the target is unchanged. Description: Acetylcholinesterase (AChE) small molecule antagonists: enzyme-based qHTS assay (AID 1347397; calls by dose curve; also: nearly all actives have a fitted effect of over 55% in size; also: potency is read from the fitted curve at half-maximal effect). The conditions noted are these: Potency: AChE enzyme activity inhibition; outcome: AChE enzyme activity inhibition. In a few lines: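 Recombinant human AChE (50 mU/mL) preincubated with compound 30 min at room temperature; acetylthiocholine plus DTNB then added, and thiocholine formation read colorimetrically after 10 min at room temperature. DMSO served as vehicle control.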

Assay [8] shares this target. Description: Acetylcholinesterase (AChE) small molecule antagonists: fluorescence cell-based qHTS assay (AID 1347398; calls by dose curve; also: nearly all actives have a fitted effect of over 50% in size). The conditions noted are these: Potency: AChE activity; outcome: AChE activity. A digest of the protocol:
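SH-SY5Y cells (2000/well), attached overnight, incubated with compound 30 min at 37 C. Acetylthiocholine plus Thiolite Green then added for 40 min at room temperature. Thiocholine fluorescence (Ex/Em 490/520 nm) reports cellular AChE activity.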

For assay [9] the target is unchanged. Description: Acetylcholinesterase (AChE) small molecule antagonists: enzyme-based qHTS assay with human liver microsomes (AID 1347399; calls by dose curve; also: nearly all actives have a fitted effect of over 60% in size). Conditions: Potency: qHTS inhibition; outcome: qHTS inhibition. In a few lines: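 Recombinant human AChE (50 mU/mL in the enzyme mix) and human liver microsomes (0.25 mg/mL final) were preincubated with compound and NADPH (0.25 mg/mL final) for 30 min at 37 C. Acetylthiocholine/DTNB was then added; thiocholine was read colorimetrically after 10 min at room temperature.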

In assay [10] the target is Cytochrome P450 2D6 (Homo sapiens) (UniProt P10635). Description: Cytochrome P450 Family 2 Subfamily D Member 6 (CYP2D6) small molecule antagonists: luciferase reporter qHTS assay (AID 1671196). Also: nearly all actives have a fitted effect of over 50% in size. Also: potency is read from the fitted curve at half-maximal effect. A digest of the protocol:
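Cell-free P450-Glo system: CYP2D6 with proluciferin substrate was pre-incubated with compound for 10 min, then reacted with NADPH regeneration for 1 h at room temperature. Luciferin product was detected after 20 min, and data were reported as relative luminescence units.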
Background: In a reporter assay the amount or activity of a reporter protein is the signal.

The target in assay [11] is Cytochrome P450 2C19 (Homo sapiens) (UniProt P33261). The assay can be described thus: Cytochrome P450 Family 2 Subfamily C Member 19 (CYP2C19) small molecule antagonists: luciferase reporter qHTS assay (AID 1671197). Also: nearly all actives have a fitted effect of over 65% in size. Also: potency is read from the fitted curve at half-maximal effect. In a few lines:
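Quantitative high-throughput screen of the Tox21 library using CYP2C19 with proluciferin substrate. Reaction: NADPH regeneration, 37C, 1 h, after 10 min compound preincubation at room temperature. Readout: luminescence.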

Assay [12] concerns the target Cytochrome P450 2C9 (Homo sapiens) (UniProt P11712). The assay can be described thus: Cytochrome P450 Family 2 Subfamily C Member 9 (CYP2C9) small molecule antagonists: luciferase reporter qHTS assay (AID 1671198). Also: nearly all actives have a fitted effect of over 50% in size. Also: potency is read from the fitted curve at half-maximal effect. A digest of the protocol: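 P450-Glo proluciferin substrate with CYP2C9 enzyme; 10 min RT preincubation, then NADPH regeneration 1 h at 37C; luciferin detection reagent 20 min RT, luminescence in relative luminescence units.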

For assay [13], the target named is Cytochrome P450 1A2 (Homo sapiens) (UniProt P05177). Description: Cytochrome P450 Family 1 Subfamily A Member 2 (CYP1A2) small molecule antagonists: luciferase reporter qHTS assay (AID 1671199). Also: nearly all actives have a fitted effect of over 50% in size. Also: potency is read from the fitted curve at half-maximal effect. In a few lines: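 P450-Glo CYP1A2 enzyme–proluciferin substrate mix with compound 10 min at room temperature, then NADPH regeneration 1 h at room temperature. Luciferin detection reagent added, luminescence read after 20 min; furafylline positive control.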

Assay [14] addresses Voltage-gated inwardly rectifying potassium channel KCNH2 (Homo sapiens) (UniProt Q12809). The assay can be described thus: Human Ether-a-go-go-Related Gene (hERG) channel small molecule antagonists: fluorescence cell-based qHTS assay (AID 1671200). Also: nearly all actives have a fitted effect of over 50% in size. Also: potency is read from the fitted curve at half-maximal effect. In a few lines: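 Quantitative HTS in hERG-U2OS cells: thallium entry through the channel reports activity, read as continuous 480/540 nm fluorescence over 2 min after stimulus addition.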
(Block of hERG is tested as a sign of cardiac risk.)

The target of assay [15] is Cytochrome P450 3A4 (Homo sapiens) (UniProt P08684). Description: Cytochrome P450 Family 3 Subfamily A Member 4 (CYP3A4) small molecule antagonists: luciferase reporter qHTS assay (AID 1671201). In a few lines:
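Inhibition of CYP3A4 is measured as loss of light: the enzyme converts a proluciferin substrate to luciferin, detected luminescently. Reaction ran 1 h at room temperature with NADPH regeneration after a 10 min compound preincubation.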

The nature of assay [16]: Caspase-3/7 induction in HepG2 cells by small molecules, qHTS assay (AID 1346978). Also: nearly all actives have a fitted effect of over 15% in size. A digest of the protocol:
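Wild-type HepG2 cells, 2,000/well, settled 5 hr at 37 C and 5% CO2, then compound-treated for 17 hr; caspase-3/7 activity read by luminescent Caspase-Glo 3/7 after 30 min at room temperature.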

Acetylcholinesterase (Homo sapiens), sequence (P22303 whole entry, looked up): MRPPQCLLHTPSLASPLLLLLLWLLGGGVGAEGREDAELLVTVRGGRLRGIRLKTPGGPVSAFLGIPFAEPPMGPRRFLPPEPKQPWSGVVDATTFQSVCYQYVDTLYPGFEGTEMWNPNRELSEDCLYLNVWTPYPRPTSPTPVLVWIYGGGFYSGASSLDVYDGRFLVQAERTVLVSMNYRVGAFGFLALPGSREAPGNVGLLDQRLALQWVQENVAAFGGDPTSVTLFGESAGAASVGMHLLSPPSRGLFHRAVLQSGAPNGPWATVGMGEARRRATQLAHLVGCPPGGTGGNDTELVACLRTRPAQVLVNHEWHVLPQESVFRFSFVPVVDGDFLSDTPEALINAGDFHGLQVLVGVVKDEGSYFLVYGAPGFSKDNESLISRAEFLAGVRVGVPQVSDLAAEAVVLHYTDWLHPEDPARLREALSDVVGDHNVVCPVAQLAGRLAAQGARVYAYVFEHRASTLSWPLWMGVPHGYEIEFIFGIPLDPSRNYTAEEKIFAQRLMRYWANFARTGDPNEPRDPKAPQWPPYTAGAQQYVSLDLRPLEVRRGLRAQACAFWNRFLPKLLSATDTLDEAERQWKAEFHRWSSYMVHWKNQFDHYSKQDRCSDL
Cytochrome P450 1A2 (Homo sapiens), sequence (P05177 whole entry, looked up): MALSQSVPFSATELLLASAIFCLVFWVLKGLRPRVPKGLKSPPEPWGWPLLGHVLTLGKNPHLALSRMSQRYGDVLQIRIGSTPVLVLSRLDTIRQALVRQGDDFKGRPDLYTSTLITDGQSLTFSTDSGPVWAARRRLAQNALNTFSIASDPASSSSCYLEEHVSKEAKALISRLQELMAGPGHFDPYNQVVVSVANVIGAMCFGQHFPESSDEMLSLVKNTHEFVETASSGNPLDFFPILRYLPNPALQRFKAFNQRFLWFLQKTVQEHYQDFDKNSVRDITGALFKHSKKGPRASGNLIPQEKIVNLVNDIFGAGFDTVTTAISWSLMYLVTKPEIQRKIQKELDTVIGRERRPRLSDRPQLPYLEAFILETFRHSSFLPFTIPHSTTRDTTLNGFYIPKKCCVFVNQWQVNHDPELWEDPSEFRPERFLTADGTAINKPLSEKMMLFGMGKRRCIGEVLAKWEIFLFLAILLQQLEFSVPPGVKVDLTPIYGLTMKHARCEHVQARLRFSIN
Cytochrome P450 2C9 (Homo sapiens), sequence (P11712 whole entry, looked up): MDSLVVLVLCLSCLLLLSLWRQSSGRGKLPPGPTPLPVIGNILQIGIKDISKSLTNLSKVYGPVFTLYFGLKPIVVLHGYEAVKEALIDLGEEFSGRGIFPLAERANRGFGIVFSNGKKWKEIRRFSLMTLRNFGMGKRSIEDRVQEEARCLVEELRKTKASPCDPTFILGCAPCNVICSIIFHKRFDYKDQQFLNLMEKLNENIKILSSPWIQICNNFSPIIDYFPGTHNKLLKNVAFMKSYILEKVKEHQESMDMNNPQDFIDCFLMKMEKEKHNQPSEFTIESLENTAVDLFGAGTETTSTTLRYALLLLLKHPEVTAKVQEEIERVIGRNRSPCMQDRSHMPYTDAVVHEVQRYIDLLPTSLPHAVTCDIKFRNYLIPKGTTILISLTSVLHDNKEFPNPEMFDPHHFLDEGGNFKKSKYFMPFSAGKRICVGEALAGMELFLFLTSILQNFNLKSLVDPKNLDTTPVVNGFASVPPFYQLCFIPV
Nuclear receptor subfamily 1 group I member 2 (Homo sapiens), sequence (O75469 whole entry, looked up): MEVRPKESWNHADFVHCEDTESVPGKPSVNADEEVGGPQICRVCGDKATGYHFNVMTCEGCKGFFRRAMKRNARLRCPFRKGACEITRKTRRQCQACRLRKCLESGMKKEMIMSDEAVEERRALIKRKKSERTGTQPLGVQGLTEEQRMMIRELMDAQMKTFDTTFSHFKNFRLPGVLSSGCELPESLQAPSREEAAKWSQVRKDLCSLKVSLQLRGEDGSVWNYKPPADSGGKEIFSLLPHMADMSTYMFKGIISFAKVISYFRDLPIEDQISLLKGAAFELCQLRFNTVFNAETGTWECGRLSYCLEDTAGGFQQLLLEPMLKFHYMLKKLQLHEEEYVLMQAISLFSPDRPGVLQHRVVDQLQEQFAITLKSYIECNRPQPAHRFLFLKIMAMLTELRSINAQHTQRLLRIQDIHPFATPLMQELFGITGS
Voltage-gated inwardly rectifying potassium channel KCNH2 (Homo sapiens), sequence (Q12809 whole entry, looked up): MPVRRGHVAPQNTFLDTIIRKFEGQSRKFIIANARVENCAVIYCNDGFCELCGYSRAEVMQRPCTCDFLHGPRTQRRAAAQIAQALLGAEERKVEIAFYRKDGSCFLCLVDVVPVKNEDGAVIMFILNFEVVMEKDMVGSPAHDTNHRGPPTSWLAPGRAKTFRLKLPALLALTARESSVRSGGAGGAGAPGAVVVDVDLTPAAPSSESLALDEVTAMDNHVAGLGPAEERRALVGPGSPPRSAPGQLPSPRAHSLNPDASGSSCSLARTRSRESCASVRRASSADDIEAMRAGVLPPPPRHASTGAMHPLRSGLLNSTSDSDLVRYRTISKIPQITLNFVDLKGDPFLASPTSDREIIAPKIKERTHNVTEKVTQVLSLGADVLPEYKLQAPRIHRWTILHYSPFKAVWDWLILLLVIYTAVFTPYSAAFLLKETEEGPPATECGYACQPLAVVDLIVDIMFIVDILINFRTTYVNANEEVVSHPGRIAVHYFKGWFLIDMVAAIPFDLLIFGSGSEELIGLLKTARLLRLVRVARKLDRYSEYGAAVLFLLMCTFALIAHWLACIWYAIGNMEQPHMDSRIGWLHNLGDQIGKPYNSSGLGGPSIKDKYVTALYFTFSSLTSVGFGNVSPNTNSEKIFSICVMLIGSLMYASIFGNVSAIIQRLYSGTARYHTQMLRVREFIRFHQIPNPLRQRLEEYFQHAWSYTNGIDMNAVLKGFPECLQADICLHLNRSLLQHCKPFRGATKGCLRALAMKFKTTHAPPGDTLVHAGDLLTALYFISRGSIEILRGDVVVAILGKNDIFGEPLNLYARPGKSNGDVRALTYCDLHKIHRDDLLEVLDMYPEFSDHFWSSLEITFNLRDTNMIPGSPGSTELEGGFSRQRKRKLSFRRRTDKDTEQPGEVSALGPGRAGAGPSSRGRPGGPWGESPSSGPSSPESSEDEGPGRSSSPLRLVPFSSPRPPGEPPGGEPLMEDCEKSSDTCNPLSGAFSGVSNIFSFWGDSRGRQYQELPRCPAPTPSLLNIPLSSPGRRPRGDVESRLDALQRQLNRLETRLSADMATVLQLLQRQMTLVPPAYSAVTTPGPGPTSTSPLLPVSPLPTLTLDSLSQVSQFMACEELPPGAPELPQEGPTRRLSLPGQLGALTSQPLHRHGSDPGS
Cytochrome P450 2C19 (Homo sapiens), sequence (P33261 whole entry, looked up): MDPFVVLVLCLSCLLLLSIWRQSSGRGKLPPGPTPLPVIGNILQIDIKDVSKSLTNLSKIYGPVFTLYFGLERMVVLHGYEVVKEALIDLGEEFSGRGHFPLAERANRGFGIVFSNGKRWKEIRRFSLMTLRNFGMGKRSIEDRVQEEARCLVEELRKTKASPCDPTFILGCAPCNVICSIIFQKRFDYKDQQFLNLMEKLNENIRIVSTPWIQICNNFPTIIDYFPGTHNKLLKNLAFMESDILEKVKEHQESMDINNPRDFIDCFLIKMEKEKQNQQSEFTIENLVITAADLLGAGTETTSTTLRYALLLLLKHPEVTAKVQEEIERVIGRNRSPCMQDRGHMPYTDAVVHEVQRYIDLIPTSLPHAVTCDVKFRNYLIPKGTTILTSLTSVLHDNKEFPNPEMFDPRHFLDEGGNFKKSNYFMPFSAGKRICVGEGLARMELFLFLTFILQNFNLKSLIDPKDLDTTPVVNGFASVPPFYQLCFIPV
Cytochrome P450 2D6 (Homo sapiens), sequence (P10635 whole entry, looked up): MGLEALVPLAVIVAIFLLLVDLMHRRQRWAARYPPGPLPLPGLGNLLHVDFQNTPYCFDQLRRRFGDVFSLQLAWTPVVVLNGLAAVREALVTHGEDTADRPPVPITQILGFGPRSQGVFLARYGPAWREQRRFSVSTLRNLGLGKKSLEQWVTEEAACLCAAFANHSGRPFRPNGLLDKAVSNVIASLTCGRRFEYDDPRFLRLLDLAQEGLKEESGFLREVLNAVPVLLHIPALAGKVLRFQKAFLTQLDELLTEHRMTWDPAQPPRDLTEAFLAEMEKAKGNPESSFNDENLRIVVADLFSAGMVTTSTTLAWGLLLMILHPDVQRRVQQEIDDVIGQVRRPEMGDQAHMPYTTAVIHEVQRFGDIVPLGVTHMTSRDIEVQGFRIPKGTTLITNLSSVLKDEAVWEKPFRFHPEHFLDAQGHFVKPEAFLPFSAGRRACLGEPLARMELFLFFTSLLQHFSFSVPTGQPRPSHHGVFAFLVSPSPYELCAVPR
Cytochrome P450 3A4 (Homo sapiens), sequence (P08684 whole entry, looked up): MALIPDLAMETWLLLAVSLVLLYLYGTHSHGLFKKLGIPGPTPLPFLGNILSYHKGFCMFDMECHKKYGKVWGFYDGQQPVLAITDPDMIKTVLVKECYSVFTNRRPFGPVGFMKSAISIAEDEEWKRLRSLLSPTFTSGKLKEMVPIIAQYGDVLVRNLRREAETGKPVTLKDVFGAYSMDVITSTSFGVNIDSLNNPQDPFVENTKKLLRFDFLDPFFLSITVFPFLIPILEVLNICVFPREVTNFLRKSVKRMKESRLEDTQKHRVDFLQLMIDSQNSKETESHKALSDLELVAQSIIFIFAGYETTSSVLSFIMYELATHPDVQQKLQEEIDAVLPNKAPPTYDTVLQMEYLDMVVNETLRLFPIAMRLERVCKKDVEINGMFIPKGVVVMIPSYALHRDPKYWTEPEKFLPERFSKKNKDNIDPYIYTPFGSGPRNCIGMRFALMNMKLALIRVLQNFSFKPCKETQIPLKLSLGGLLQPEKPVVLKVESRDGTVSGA

With `CN1CC[C@]23c4c5ccc(O)c4O[C@H]2[C@@H](O)CC[C@H]3[C@H]1C5`, the Potency entry in assay [1], in [2], in assay [3], in assay [4], in [5] and in assay [6] was “inactive” throughout. Moreover, the Potency entry in assay [7], in [8], in [9], in [11], in assay [12] and in [13] was “inactive” in each case. Also, the Potency entry in assay [14] and in [15] was “inactive” in each case. Also, the Potency in assay [10] was 44 µM (active).
As to `CC(Oc1cccc(Cl)c1)C(=O)O` (configuration not stated), the Potency result in [1], in assay [2], in [3], in assay [4], in assay [5] and in [6] was “inactive” throughout. Besides, the Potency entry in assay [7], in assay [8], in [9], in assay [10], in [11] and in [13] was “inactive” each time. Besides, the Potency entry in assay [14] and in assay [15] was “inactive” throughout.
Regarding `C=C(Cl)Cl`, the Potency result in assay [1], in assay [16], in assay [3], in [4], in assay [6] and in assay [7] was “inactive” each time. Moreover, the Potency entry in assay [8], in assay [9], in assay [10], in [14] and in assay [15] was “inactive” throughout. The figures for the Potency in assay [5] and in assay [11] were 58 µM (active) and 75.6 µM (active), respectively.
As for `O=C(Cl)OCCOCCOC(=O)Cl`, the Potency entry in assay [1], in [16], in assay [3], in [4], in [5] and in assay [6] was “inactive” in each case. In addition, the Potency result in assay [7], in assay [8], in [9], in assay [14] and in assay [15] was “inactive” throughout. In addition, in assay [10], the Potency is 79.6 µM (active).
In the case of `COCc1cnc(C2=NC(C)(C(C)C)C(=O)N2)c(C(=O)O)c1` (configuration not stated), the Potency entry in [1], in [3], in assay [4], in assay [5], in assay [7] and in [8] was “inactive” throughout. Further, the Potency entry in assay [9], in assay [10], in assay [14] and in assay [15] was “inactive” each time. Further, the Potency in [12] is 35.6 µM (active).
Consider `O=S(=O)(Cl)Cl`, for which the Potency entry in assay [1], in assay [2], in assay [3], in assay [4], in assay [5] and in [6] was “inactive” in each case. Further, the Potency entry in assay [7], in [8], in [9], in assay [12], in assay [13] and in assay [14] was “inactive” each time. The Potency result in assay [15] is “inactive”.
With `CC(C)c1ccc(OP(=O)(Oc2ccc(C(C)C)cc2)Oc2ccc(C(C)C)cc2)cc1`, the Potency entry in assay [1], in assay [3], in assay [4], in assay [9] and in assay [15] was “inactive” each time. The Potency in assay [5] was 4.36 µM (active) and 5.45 µM (active) and 10.9 µM (active); in assay [6], 35.8 µM (active) and 31.7 µM (active); in assay [7], 28.5 µM (active) and 28.3 µM (active); in assay [11], 3.58 µM (active) and 3.56 µM (active) and 2.83 µM (active); in assay [12], 2.26 µM (active) and 3.17 µM (active) and 2.83 µM (active); in [13], 22.6 µM (active) and 15.9 µM (active) and 17.8 µM (active). Also, the Potency in assay [14] is 17.5 µM (active) and 21.9 µM (active).
As to `CCOP(=O)(SC(C)CC)N1CCSC1=O` (configuration not stated), the Potency entry in assay [1], in [2], in [3], in assay [6], in assay [7] and in assay [8] was “inactive” in each case. Further, the Potency entry in assay [9], in assay [10] and in assay [14] was “inactive” throughout. Further, the Potency was 79.6 µM (active) in assay [11], 63.3 µM (active) in assay [12] and 35.6 µM (active) in assay [13].
